Source: PubChem (Broad Institute)
Only some compounds are listed: those with a hit (about 3.4% of all), similar ones and a draw of the others.
HIV Env fusion – blocks HIV Env-driven cell-cell fusion. HeLa-JRFL Env/CEM21 cell fusion, luciferase. inhibition, % at 12.3 µM. 360,000 tested, 1.1% active;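 active = mean replicate inhibition score of at least 50 and every replicate individually at or above 50; inconclusive = only one of the two criteria met; inactive = mean below 50 and not all replicates reaching 50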;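 also: 0% = plate neutral controls and 100% = maraviroc near 300 nM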
Wnt act – activators of Wnt/beta-catenin signaling; activation, % at 9.35 µM; 300,000 tested, 1.2% active; Wnt/beta-catenin reporter cell assay, activator, plate reader; in the data active = activation above about 30%, passing the limit was not always enough; inconclusive = no clear call, values can overlap the other calls;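 also: 0% = neutral control wells and 100% = positive control wells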
miR-122 sensor – inhibitors of miR-122 in Huh7 cells | 340,000 tested, 0.3% active | Huh7 miR-122 Renilla luciferase sensor, 48 h; neutral wells = 0, positive control = 100 | AID 602342 | activation (reporter increase), % at 12.5 µM;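 active = mean replicate activation score at least 90 and every replicate individually at or above 90; inconclusive = only one of the two criteria met; inactive = neither criterion met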;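 also: higher luciferase means less miR-122 activity so hits act as miR-122 inhibitors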
esBAF inh – blocks esBAF chromatin remodeling in mouse ES cells; 350,000 tested, 2% active; Bmi1-luciferase knock-in reporter, 24 h; 100% = twice the neutral-well signal; reporter increase, % at 12.5 µM; AID 602393; in the data active = activation above about 40%; inconclusive = no clear call, values can overlap the other calls;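 also: 0% = median of the plate's neutral control wells and 100% = double that signal; a rise in the Bmi1 reporter signal indicates esBAF inhibition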
MITF TRPM1 HTS – activators of MITF-driven TRPM1 promoter activity in SK-MEL-5 cells; SK-MEL-5 TRPM1-promoter luciferase, 24 h; % of positive control, neutral wells = 0; activation, % at 12.5 µM; 300,000 tested, 0.75% active; AID 588334;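 active = mean activation of at least 80% with every replicate also reaching 80%; inconclusive = mean reaches 80% but some replicate falls short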;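 also: 0% = neutral control wells and 100% = parthenolide positive control wells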
Ring1 derepress – esBAF inhibition confirmed by Ring1 de-repression. shares compounds with esBAF inh. mouse ESC E14, Ring1 mRNA RT-qPCR fold change. fold change at 33 µM. 550 tested, under 10 active;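 active = Ring1 gene expression raised more than 2-fold over untreated cells in both replicates at either tested dose; inconclusive = only one replicate above 2-fold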;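 also: Ring1 transcript normalised to actin housekeeping signal by TaqMan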
esBAF Fgf4 qPCR – confirmation of esBAF inhibitors: Fgf4 repression in mouse ESCs | mouse ESC E14, Fgf4 mRNA qPCR fold change; stronger effect = lower value | Fgf4 expression fold change at 33 µM | shares compounds with esBAF inh | 550 tested, 4% active | AID 743177;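 active = Fgf4 expression under 0.8 fold of control in both repeat measurements at one or both tested doses; inconclusive = under 0.8 fold in just a single repeat measurement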;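 also: Fgf4 transcript normalised to actin in duplex TaqMan qPCR; cells exposed to compound for 24 h before lysis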
Bmi1 derepress – de-represses Bmi1 in mouse ESCs, confirming esBAF inhibition; mouse ESE14 ES cells, Bmi1 mRNA qPCR fold; stronger effect = higher value; shares compounds with esBAF inh; 550 tested, under 10 active; fold change at 33 µM;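 active = Bmi1 expression fold change above 6 at either tested concentration, seen in replicate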;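 also: higher fold means more Bmi1 de-repression and stronger esBAF inhibition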
A549 cytotox – A549 cell cytotoxicity | plate reader | cell viability change % (negative = cytotoxic), % at 25 µM, hits read low | shares compounds with esBAF inh | 550 tested, under 10 active; call rule not given here
HepG2 cytotox SP – cytotoxicity in HepG2 cells. shares compounds with esBAF inh. plate reader; stronger effect = lower value. activity change, negative = inhibition, % at 25 µM. 550 tested, 4% active. AID 743189; in the data active = activity change below about -50%
HEK293 tox SP – HEK293 cell cytotoxicity at single point | shares compounds with esBAF inh | 550 tested, 3% active | plate reader | AID 743190 | activity change, negative = inhibition, % at 25 µM, hits read low; in the data active = activity change below about -38%, passing the limit was not always enough
An asterisk follows results filed as active; i = inactive; ? = inconclusive; . = no result shown; [ ] = another dose, or the depositor's remark.

SMILES	HIV Env fusion	Wnt act	miR-122 sensor	esBAF inh	MITF TRPM1 HTS	Ring1 derepress	esBAF Fgf4 qPCR	Bmi1 derepress	A549 cytotox	HepG2 cytotox SP	HEK293 tox SP
COc1ccc(-c2cn3c(C)c(C(=O)NC(C)(C)C)sc3n2)cc1	.	27	20	72*	.	0.82	0.9	1.9	3	-12	-8
CC(=O)N(C)C[C@H]1Oc2ncc(C#Cc3ccccc3F)cc2C(=O)N([C@H](C)CO)C[C@@H]1C	-2[16.7 µM]	.	3[16.7 µM]	-1	.	.	.	.	.	.	.
Cc1cc(Cl)c(S(=O)(=O)Nc2ccon2)cc1OCC(=O)NC1CCCCC1	-82	.	-11	-7	.	.	.	.	.	.	.
Cc1ccc(NC(=O)c2ccc3c(=O)n4c(nc3c2)CCC4)cc1F	-38	53*	-9	67*	71	1	?	1.1	-6	10	-5
CCN1[C@H](C(=O)NC2CCCC2)[C@@H](CO)[C@@H]2Cn3c(ccc(-c4ccccc4F)c3=O)[C@@H]21	.	.	6[16.7 µM]	5	.	.	.	.	.	.	.
N#Cc1ccc(-c2ccc3c(c2)[C@@H]2[C@@H](CCN2C(=O)c2ccc(F)cc2)[C@@H](CO)N3)cc1	.	.	-7[16.7 µM]	-9	.	.	.	.	.	.	.
COc1ccc(/C=C2/SC(=S)N(CCCC(=O)Nc3cccc(O)c3)C2=O)cc1	2	6	8	-62	-7	.	.	.	.	.	.
CCCCn1cnc2cc(NCc3ccncc3)ccc21	-34	.	6	7	-1	.	.	.	.	.	.
N#CC(c1ccccc1O)N1N=C(c2ccccc2)CC1c1ccccc1 (stereo unspecified)	-10	29	5	58*	29	1.1	0.95	1.3	-3	7	-4
C[C@@H]1CCCCO[C@@H](CN(C)Cc2ccccc2)[C@H](C)CN([C@H](C)CO)C(=O)c2cc(NC(=O)Nc3ccc4c(c3)OCO4)ccc2O1	-63[16.7 µM]	.	-4[16.7 µM]	1	.	.	.	.	.	.	.
Cc1ccc(NC(=O)C2CC3CCC2C3)c(Br)c1 (stereo unspecified)	-10	7	-4	73*	52	1	1	2	-10	-18	-11
Cc1ccc(NC(=O)C(=O)Nc2ccc(C)cn2)nc1	1	2	-5	57*	79	0.97	1.1	1.1	-17	-28	-13
Cc1noc(C)c1NC(=O)Nc1cccc2c1O[C@H](CN(C)S(C)(=O)=O)[C@H](C)CN([C@@H](C)CO)C2=O	-5[16.7 µM]	.	-8[16.7 µM]	-2	.	.	.	.	.	.	.
O=C(Nc1cccc2ccccc12)c1cnccn1	.	.	-3	63*	25	1	0.92	1.5	-6	-15	-10
COc1cc(/C=C/c2ccc(O)cc2)cc(OC)c1	.	2	-6	61*	.	0.95	0.97	2	-4	-35	2
COc1ccc(NC(=O)c2cc(F)cc(F)c2)cc1Cl	-90	56*	-1	58*	.	1.4	1.1	1.5	-7	-11	0
CO[C@H]1CN(C)C(=O)c2cc(NS(=O)(=O)c3ccc(Oc4ccccc4)cc3)ccc2OC[C@@H](C)NC[C@@H]1C	-10[16.7 µM]	.	-4[16.7 µM]	-1	.	.	.	.	.	.	.
C/C=C/c1cnc2c(c1)C(=O)N([C@H](C)CO)C[C@H](C)[C@@H](CN(C)C(=O)Nc1ccc(OC)cc1)O2	-10[16.7 µM]	.	7[16.7 µM]	2	.	.	.	.	.	.	.
Nc1nc2ccc(Oc3ccccc3)cc2s1	.	.	-11	.	77	.	.	.	.	.	.
Cc1cc(N2CCOCC2)nc2ccc(NC(=O)CCC(=O)N3CCN(c4ccccc4F)CC3)cc12	-19	13	-2	74*	120*	0.86	1.1	1	7	7	5
Cc1cccc(NC(=O)c2ccccn2)c1C	-102	36*	-2	63*	73	0.79	1	1.2	-14	-6	-17
O=C(CC(=O)c1ccccc1)Nc1ccccc1	-49	34*	11	76*	.	1.2	0.91	1.4	-2	-19	-3
Brc1ccccc1-c1nnc(-c2cccnc2)o1	i	24	-8	66*	.	1	1	1.7	-5	-29	-3
COC(=O)c1sccc1NC(=O)c1ccc(OC)cc1	-76	8	6	76*	.	1.3	1	1.9	-19	-13	-6
C[C@@H]1CCCCO[C@H](CN(C)Cc2ccccc2)[C@H](C)CN([C@H](C)CO)C(=O)c2cc(NC(=O)Nc3ccccc3)ccc2O1	2[16.7 µM]	.	7[16.7 µM]	0	.	.	.	.	.	.	.
SMILES	HIV Env fusion	Wnt act	miR-122 sensor	esBAF inh	MITF TRPM1 HTS	Ring1 derepress	esBAF Fgf4 qPCR	Bmi1 derepress	A549 cytotox	HepG2 cytotox SP	HEK293 tox SP
CCCNC(=O)c1noc2c1CCc1cc(OC)ccc1-2	-91	0	-12	20	63	.	.	.	.	.	.
COc1ccc(NC(=O)Nc2ccc(C)cc2OC(F)F)cc1OC	-29	.	7	-9	.	.	.	.	.	.	.
C[C@@H]1CN([C@@H](C)CO)C(=O)c2cccc(NC(=O)c3ccncc3)c2O[C@H]1CN(C)Cc1ccc(C(F)(F)F)cc1	36[16.7 µM]	.	34[16.7 µM]	7	.	.	.	.	.	.	.
COc1cc(SC)ccc1C(=O)NCC1CCCCC1	-11	0	.	65*	97*	1	0.83	1.4	-5	-17	-20
COc1ccc(Nc2nc(C)c(C(C)=O)s2)cc1	-96	5	-2	82*	.	1.2	0.88	1.4	-5	-8	0
CN(C(=O)c1ccc2c(Cl)c3c(nc2c1)CCC3)c1ccccc1	-55	25	-6	88*	.	1.4	0.98	1.8	3	-23	1
COc1ccc(-c2cn(-c3cccc(C)c3)c(=O)[nH]2)cc1OC	-24	-1	-2	21	.	.	.	.	.	.	.
CCOc1ccc(NC(=O)C2CCN(C(=O)NC3CCCCC3)CC2)cc1	-24	-2	.	.	-3	.	.	.	.	.	.
CC(C)c1ccc(CNNC(=O)c2ccccc2)cc1	-59	26	3	70*	70	0.92	0.89	2.6	-6	6	-5
CCCS(=O)(=O)N1CCC(C(=O)NC2CCC(C)CC2)CC1 (stereo unspecified)	.	.	-6	56*	74	1.1	0.89	1.3	-8	-22	-7
C=CCNc1nc2cc(-c3ccccc3OC)sc2c(=O)n1C	-94	10	-3	59*	.	1.1	1	2.1	-11	-24	-5
O=C(Nc1ccc(F)c(Cl)c1)c1cc(C2CCCN(C(=O)C3CC3)C2)on1 (stereo unspecified)	-86	38*	-8	77*	.	1.4	0.98	2	-7	-5	-7
CC(=O)c1c(C)[nH]c(C(=O)OCC(=O)NCc2ccccc2)c1C	-13	0	0	10	.	.	.	.	.	.	.
